Values joined by “and” are separate entries in the source; they are usually repeats but may differ in a detail not shown here. Identical values can stand only once. Active and inactive are the calls of the source. Rule for the calls: active = hit-call score of the fitted dose curve at least 0.9, where 1 is the maximum; inactive = score below 0.9.

Among the data in PubChem BioAssay (EPA / NIEHS) are outcome and AC50 values, retold here.

Read-out in one experiment: Collagen I, COL1A1 (gene 1277)
Briefly: BSK_MyoF_CollagenI: BioMAP Diversity Plus: MyoF Assay for Collagen I Biomarker Activity (AID 2284238). The conditions noted are these: primary human lung fibroblasts. The method, boiled down: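 Primary human lung fibroblasts (MyoF system) treated 24 h; Collagen I quantified by ELISA and fitted in positive direction against DMSO. Parallel SRB total-protein staining assessed overt cytotoxicity.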
For the compound `FC(F)(F)C(F)(F)CNCC(F)(F)C(F)(F)F`, the result was inactive.

With `CO[Si](OC)(c1ccccc1)c1ccccc1`, the AC50 was 31.6 µM (active).

`OCC(F)(F)C(F)(F)C(F)(F)C(F)(F)C(F)(F)C(F)F`: the outcome was inactive.

As for `Nc1ccc([N+](=O)[O-])cc1O`, the outcome was inactive.

With `CCCCCCCOC(=O)c1ccccc1C(=O)OCCCCCCC`, the result was inactive.

On to `O=C(O)C(F)(F)C(F)(F)C(F)(F)C(F)(F)C(F)(F)C(F)(F)C(F)(F)C(F)(F)C(F)(F)C(F)F`, for which the AC50 is 19 µM (active) and 16.1 µM (active).

As to `OCCCC(F)(F)C(F)(F)C(F)(F)F`, the outcome was inactive.

For `O=S(=O)(O)C(F)(F)C(F)(F)C(F)(F)C(F)(F)C(F)(F)C(F)(F)C(F)(F)F`, the outcome was inactive.

Turning to `C#C[C@]1(O)CC[C@H]2[C@@H]3CCc4cc(OC)ccc4[C@H]3CC[C@@]21C`, the outcome was inactive.

Take `OCC(F)(F)C(F)(F)C(F)(F)C(F)(F)C(F)(F)C(F)(F)F`: the result was inactive.

With `FC(F)(F)C(F)(F)C(F)(F)N(C(F)(F)C(F)(F)C(F)(F)F)C(F)(F)C(F)(F)C(F)(F)F`, the result was inactive.

Regarding `O[Si](c1ccccc1)(c1ccccc1)c1ccccc1`, the AC50 was 31.3 µM (active).

As to `FC(F)(I)C(F)(F)C(F)(F)C(F)(F)I`, the half-maximal activity concentration (AC50) was 51.6 µM (active) and 46.4 µM (active) and 54.1 µM (active).

In the case of `O=S(=O)(OCC(F)F)C(F)(F)F`, the result was inactive.

Take `CCCCCCC(C)OC(=O)CCCCC(=O)OC(C)CCCCCC` (stereo not drawn): the result was inactive.

For `CS(C)(=O)=O`, the result was inactive.

On to `O=S(=O)(OCCOC(F)(F)F)C(F)(F)F`, for which the result was inactive.

For the compound `FC(F)(F)C(F)(F)C(F)(F)C(F)(F)C(F)(F)C(F)(F)CCS`, the outcome was inactive.

On to `C=C(C)C(=O)OCCC(F)(F)C(F)(F)C(F)(F)C(F)(F)C(F)(C(F)(F)F)C(F)(F)F`, for which the result was inactive.

Turning to `FC(F)(F)C(F)(F)C(F)(F)C(F)(F)C(F)(F)C(F)(F)C(F)(F)I`, the AC50 is 4.56 µM (active) and 3.16 µM (active).

With `CC(CCl)OP(=O)(OC(C)CCl)OC(C)CCl` (stereo not drawn), the outcome was inactive.

For `CCO[Si](CCC(F)(F)C(F)(F)C(F)(F)C(F)(F)C(F)(F)C(F)(F)F)(OCC)OCC`, the result was inactive.

In the case of `CCCCCCCCCCCCCCCC[N+](C)(C)Cc1ccccc1`, the AC50 was 0.987 µM (active).

`CCN(CC)c1ccc2c(C)cc(=O)oc2c1`: the result was inactive.

`O=C(O)C(F)(OC(F)(F)C(F)(OC(F)(F)C(F)(OC(F)(F)C(F)(F)C(F)(F)F)C(F)(F)F)C(F)(F)F)C(F)(F)F` (stereo not drawn): the outcome was inactive.

`CCc1c(Br)c(Br)c(Br)c(Br)c1Br`: the result was inactive.

Consider `CCc1ccc(C(c2ccc(CC)cc2)C(Cl)Cl)cc1`, for which the AC50 is 9.01 µM (active).

In the case of `O=C(O)C(F)(F)C(F)(F)C(F)(F)C(F)(F)C(F)(F)C(F)(F)C(F)(F)C(F)(F)C(F)(F)C(F)(F)C(F)(F)C(F)(F)F`, the AC50 is 24.5 µM (active) and 18.6 µM (active).

With `FC(F)(Br)C(F)(F)C(F)(F)C(F)(F)C(F)(F)C(F)(F)Br`, the result was inactive.

With `O=C(O)C=C(C(F)(F)F)C(F)(F)F`, the outcome was inactive.

Take `NC(=O)C(F)(F)C(F)(F)C(F)(F)C(F)(F)F`: the outcome was inactive.

For the compound `FC(F)(F)C(F)(F)C(F)(F)C(F)(F)C(F)(F)C(F)(F)C(F)(F)Br`, the result was inactive.

On to `Cc1ccc(S(=O)(=O)OCC(F)(F)C(F)(F)C(F)(F)C(F)(F)C(F)(F)C(F)F)cc1`, for which the outcome was inactive.

Take `FC1CC(F)(F)C(F)(F)C1(F)F` (stereo not drawn): the outcome was inactive.

Read-out in the next experiment: Collagen III, COL3A1 (gene 1281)
Briefly: BSK_MyoF_CollagenIII: BioMAP Diversity Plus: MyoF Assay for Collagen III Biomarker Activity (AID 2284239). The conditions noted are these: primary human lung fibroblasts. A digest of the protocol: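 Primary human lung fibroblasts (BioMAP MyoF system) exposed 24 h. Collagen III measured by ELISA; positive-direction fit relative to DMSO.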
On to `FC(F)(F)C(F)(F)CNCC(F)(F)C(F)(F)F`, for which the outcome was inactive.

On to `CO[Si](OC)(c1ccccc1)c1ccccc1`, for which the AC50 was 31.6 µM (active).

`OCC(F)(F)C(F)(F)C(F)(F)C(F)(F)C(F)(F)C(F)F`: the result was inactive.

Turning to `Nc1ccc([N+](=O)[O-])cc1O`, the outcome was inactive.

Consider `CCCCCCCOC(=O)c1ccccc1C(=O)OCCCCCCC`, for which the outcome was inactive.

On to `O=C(O)C(F)(F)C(F)(F)C(F)(F)C(F)(F)C(F)(F)C(F)(F)C(F)(F)C(F)(F)C(F)(F)C(F)F`, for which the half-maximal activity concentration (AC50) was 18.7 µM (active) and 16.4 µM (active).

On to `OCCCC(F)(F)C(F)(F)C(F)(F)F`, for which the outcome was inactive.

`O=S(=O)(O)C(F)(F)C(F)(F)C(F)(F)C(F)(F)C(F)(F)C(F)(F)C(F)(F)F`: the result was inactive.

In the case of `C#C[C@]1(O)CC[C@H]2[C@@H]3CCc4cc(OC)ccc4[C@H]3CC[C@@]21C`, the result was inactive.

For `OCC(F)(F)C(F)(F)C(F)(F)C(F)(F)C(F)(F)C(F)(F)F`, the result was inactive.

In the case of `FC(F)(F)C(F)(F)C(F)(F)N(C(F)(F)C(F)(F)C(F)(F)F)C(F)(F)C(F)(F)C(F)(F)F`, the result was inactive.

In the case of `O[Si](c1ccccc1)(c1ccccc1)c1ccccc1`, the AC50 is 31.5 µM (active).

For the compound `FC(F)(I)C(F)(F)C(F)(F)C(F)(F)I`, the AC50 was 53.1 µM (active) and 54.9 µM (active) and 54.2 µM (active).

In the case of `O=S(=O)(OCC(F)F)C(F)(F)F`, the outcome was inactive.

For `CCCCCCC(C)OC(=O)CCCCC(=O)OC(C)CCCCCC` (stereo not drawn), the outcome was inactive.

In the case of `CS(C)(=O)=O`, the outcome was inactive.

With `O=S(=O)(OCCOC(F)(F)F)C(F)(F)F`, the result was inactive.

For `FC(F)(F)C(F)(F)C(F)(F)C(F)(F)C(F)(F)C(F)(F)CCS`, the outcome was inactive.

For `C=C(C)C(=O)OCCC(F)(F)C(F)(F)C(F)(F)C(F)(F)C(F)(C(F)(F)F)C(F)(F)F`, the outcome was inactive.

Take `FC(F)(F)C(F)(F)C(F)(F)C(F)(F)C(F)(F)C(F)(F)C(F)(F)I`: the concentration at half-maximal activity (AC50) is 5.06 µM (active) and 4.85 µM (active).

In the case of `CC(CCl)OP(=O)(OC(C)CCl)OC(C)CCl` (stereo not drawn), the result was inactive.

`CCO[Si](CCC(F)(F)C(F)(F)C(F)(F)C(F)(F)C(F)(F)C(F)(F)F)(OCC)OCC`: the outcome was inactive.

For the compound `CCCCCCCCCCCCCCCC[N+](C)(C)Cc1ccccc1`, the half-maximal activity concentration (AC50) is 1.73 µM (active).

With `CCN(CC)c1ccc2c(C)cc(=O)oc2c1`, the result was inactive.

Regarding `O=C(O)C(F)(OC(F)(F)C(F)(OC(F)(F)C(F)(OC(F)(F)C(F)(F)C(F)(F)F)C(F)(F)F)C(F)(F)F)C(F)(F)F` (stereo not drawn), the outcome was inactive.

On to `CCc1c(Br)c(Br)c(Br)c(Br)c1Br`, for which the result was inactive.

For `CCc1ccc(C(c2ccc(CC)cc2)C(Cl)Cl)cc1`, the AC50 was 8.17 µM (active).

As to `O=C(O)C(F)(F)C(F)(F)C(F)(F)C(F)(F)C(F)(F)C(F)(F)C(F)(F)C(F)(F)C(F)(F)C(F)(F)C(F)(F)C(F)(F)F`, the result was inactive.

With `FC(F)(Br)C(F)(F)C(F)(F)C(F)(F)C(F)(F)C(F)(F)Br`, the outcome was inactive.

`O=C(O)C=C(C(F)(F)F)C(F)(F)F`: the result was inactive.

Turning to `NC(=O)C(F)(F)C(F)(F)C(F)(F)C(F)(F)F`, the result was inactive.

On to `FC(F)(F)C(F)(F)C(F)(F)C(F)(F)C(F)(F)C(F)(F)C(F)(F)Br`, for which the outcome was inactive.

For the compound `Cc1ccc(S(=O)(=O)OCC(F)(F)C(F)(F)C(F)(F)C(F)(F)C(F)(F)C(F)F)cc1`, the result was inactive.

For `FC1CC(F)(F)C(F)(F)C1(F)F` (stereo not drawn), the outcome was inactive.

As a reminder, the AC50 is the midpoint of the concentration-response curve, whichever way the signal moves.
